Experimental data from PubChem BioAssay AID504371 (National Center for Advancing Translational Sciences (NCATS), 2011).
Records with an inconclusive call do not appear. Activity calls are given as the source filed them. Calls follow the shape of the dose curve; as a rule, active = well fitted curve in the direction sought with a large enough effect; inconclusive = small, poorly fitted or top-dose-only effect, or another doubt; inactive = no such curve, though single readings can be large or run the other way.

Assay: qHTS Assay for Compounds Blocking the Interaction Between CBF-beta and RUNX1 for the Treatment of Acute Myeloid Leukemia: ME-1 cellular proliferation, SAR for Probe
Settings: ME-1 cell proliferation, ATP luminescence, 48 h
From the text: NIH Chemical Genomics Center [NCGC] NIH Molecular Libraries Probe Production centers Network [MLPCN] MLPCN Grant: X01MH083259-01 Assay Submitter (PI): Paul Liu NCGC Assay Overview: Core Binding Factor (CBF) abnormalities are associated with 20-25% of all acute myeloid leukemias (AML), of which 5-10% are further sub classified as acute myelomonocytic leukemia with eosinophilia, also known as M4Eo in the FAB classification scheme. This subtype of leukemia is usually associated with chromosome 16 inversion (p13:q22). Chromosome 16 inversion results in formation of the fusion oncogene CBFB-MYH11, which encodes the fusion protein CBF-beta-SMMHC. […] It has been hypothesized that the interference of CBF-beta and RUNX1 binding could have therapeutic implications for patients with CBF mediated leukemias. We developed a CBF-beta and RUNX1 binding assay in AlphaScreenTM format and optimized it for high throughput screening to search for inhibitors. The goal of this project is to screen MLPCN's compound collection (MLSMR) for identifying the inhibitors of the interaction between CBF-beta and RUNX1 proteins as research probes. If these probes work well in the animal models, the ultimate goal of this project is to development a new drug treatment for this disease. The present assay assesses compounds ability to slow cellular proliferation in a CBFb dependent cell line, ME-1.
NCGC Assay protocol: 2uL/well media was dispensed per well into 1536-well white solid-bottom plates using Multidrop Combi dispenser. Subsequently, 23 nL/well compound solutions or DMSO controls were dispensed to the assay plates via a pintool workstation. […] The plates were incubated at 37 °C with 5% CO2 and 95% humidity for 48 hours, and then ATP content was measured following the addition of 4uL/well of ATPlite reagent and a 20 min incubation on a ViewLux plate reader.
In the case of CN1C(=O)CN=C(c2ccc[nH]2)c2cc(Cl)ccc21 (tested in a mixture with another compound), the Potency is reported as 27.4 µM (active). With CCN(CC)CCN1C(=O)CN=C(c2ccccn2)c2cc(Cl)ccc21 the Potency was 109 µM (active). In the case of CCN(CC)CCN1C(=O)CN=C(c2ccc[nH]2)c2cc(Cl)ccc21, the Potency is reported as 137 µM (active).
